Screening results (PubChem)
Only some compounds are listed: those with a hit (about 3.5% of all), similar ones and a draw of the others.
GPR151 ag – activators of human GPR151; Q8TDV0; PathHunter beta-arrestin GPR151 cells, luminescence; activation, % at 11.2 µM; hit rate 1% among 650,000; in the data active = activation above about 4.9%
MITF inh – human MITF inhibition, primary screen; AlphaScreen MITF homodimerization, bead proximity signal; hit rate 0.91% among 650,000; inhibition, % at 2.6 µM; in the data active = inhibition above about 50%
FBW7 act – human FBW7 E3 ligase activation, primary screen; Q969H0; AlphaScreen FBW7–phospho-cyclin E peptide binding, activator screen; normalized activity (activation), % at 26.1 µM; hit rate 0.13% among 650,000; in the data active = normalized activity above about 1.9%;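 also: purified mutant Fbw7 with reduced substrate affinity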
Target sequence (Q969H0 whole entry, looked up): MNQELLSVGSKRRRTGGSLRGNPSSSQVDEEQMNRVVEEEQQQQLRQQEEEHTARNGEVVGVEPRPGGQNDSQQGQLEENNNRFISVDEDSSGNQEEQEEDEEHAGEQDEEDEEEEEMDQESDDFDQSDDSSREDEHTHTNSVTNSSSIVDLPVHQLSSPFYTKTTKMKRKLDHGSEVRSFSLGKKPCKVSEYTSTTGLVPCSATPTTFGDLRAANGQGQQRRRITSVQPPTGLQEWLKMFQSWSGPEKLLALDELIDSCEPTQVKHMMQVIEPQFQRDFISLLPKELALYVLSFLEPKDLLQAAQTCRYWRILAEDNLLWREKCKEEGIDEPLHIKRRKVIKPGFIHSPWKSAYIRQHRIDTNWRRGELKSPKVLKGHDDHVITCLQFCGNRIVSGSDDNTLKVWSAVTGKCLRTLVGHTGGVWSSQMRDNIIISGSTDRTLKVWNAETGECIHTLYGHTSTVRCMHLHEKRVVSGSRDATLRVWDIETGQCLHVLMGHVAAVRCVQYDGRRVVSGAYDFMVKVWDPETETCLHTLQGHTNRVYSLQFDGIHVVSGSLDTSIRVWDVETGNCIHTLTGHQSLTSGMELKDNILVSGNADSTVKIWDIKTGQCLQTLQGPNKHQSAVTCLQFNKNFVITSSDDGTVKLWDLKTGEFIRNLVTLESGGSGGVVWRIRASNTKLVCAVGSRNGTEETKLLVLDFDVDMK
TEAD-YAP inh – TEAD-YAP interaction inhibition; HEK-TIYL cells, TEAD-Gal4/YAP UAS-luciferase luminescence; inhibition, % at 9.12 µM; hit rate 1.4% among 640,000; in the data active = inhibition above about 32%
MITF confirm – human MITF inhibition, confirmation. shares compounds with MITF inh. AlphaScreen MITF homodimerization, biotin/His-MITF beads. inhibition, % at 2.6 µM. hit rate 16% among 4,700;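 active = inhibition above a cutoff derived from the DMSO control wells, cut at about 28% in these data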;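 also: inhibitors lower the bead chemiluminescence by keeping MITF from dimerizing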
AS interf DR – AlphaScreen optical interference, dose response counter-screen | shares compounds with MITF inh | AlphaScreen optical interference counterscreen, cell-free | IC50, µM | hit rate 6% among 480 | AID 1259373; call rule not given here
AlphaScreen intf2 – counter-screen: compounds optically interfering with AlphaScreen; shares compounds with MITF inh; LysRS AlphaScreen counterscreen, signal interference, triplicate; inhibition, % at 2.6 µM; hit rate 7.6% among 4,700; AID 1259376;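 active = inhibition above a cutoff derived from the DMSO control wells, cut at about 30% in these data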
Numbers stand for hits; i = inactive; nt = no result shown.

SMILES	GPR151 ag	MITF inh	FBW7 act	TEAD-YAP inh	MITF confirm	AlphaScreen intf2	others
Cc1cc(NC(=O)CSc2nc3ccccc3c(=O)n2CCCC(=O)NCCc2ccccc2)n[nH]1	i	i	i	i	nt	nt
COc1ccc(Nc2nc(C(=O)N3CCCC3)cs2)cc1OC	i	i	i	i	nt	nt
COc1cc(OC)c(C(=O)Nc2cccc(Cl)c2C)cc1OC	i	i	i	i	nt	nt
CCCOc1ccccc1OCCCCN1CCN(C)CC1	i	i	i	i	nt	nt
CCOC(=O)c1cnc(-n2[nH]c3c(c2=O)CCCC3)[nH]c1=O	i	88.2	i	i	47.1	63.9
CC(C)c1ccc(/C=C2\N=C(c3ccc(C4=N/C(=C\c5ccc(C(C)C)cc5)C(=O)O4)cc3)OC2=O)cc1	i	i	i	i	nt	nt
O=C1OC(c2ccccc2)=N/C1=C/c1cc2ccccc2nc1N1CCOCC1	i	56.1	i	i	i	i
O=C(Nc1ccc(Br)cc1)Nc1cccc(Cl)c1	i	57	i	i	i	i
C/C(=N\Nc1nnc2c(n1)[nH]c1ccccc12)c1cccc([N+](=O)[O-])c1	i	i	i	i	nt	nt
CCOc1ccccc1N1CCN(CC(O)COCc2ccccc2OC)CC1 (stereo not given)	i	74	i	i	i	i
O=C(CCC1CCCCC1)Nc1nc2ccccc2s1	i	92	i	i	i	i
Cc1c(C#N)c2nc3c(c(-c4ccccc4)c2n1-c1ccccc1)C(=O)CC(C)(C)C3	i	i	i	i	nt	nt
CCOc1ccc(NC(=O)CSc2nc3c(c(=O)n2CC)SC(C)C3)cc1 (stereo not given)	i	i	i	i	nt	nt
COc1cccc(OC)c1C(=O)N1CCN(Cc2ccccc2Br)CC1	i	63	i	i	i	i
Clc1ccccc1OCCCCN1CCNCC1	i	54	i	i	i	i
CC1(C)Cc2cccc(OCc3ccc(C(=O)NCc4ccncc4)cc3)c2O1	i	59	i	i	i	i
CSc1ccc(C(=O)O)s1	i	75	i	i	35	i	AS interf DR=i
CCCCSc1nnc2c(n1)OC(/C=C/c1cccs1)Nc1ccccc1-2 (stereo not given)	i	i	i	i	nt	nt
O=C(O)CCCOc1cccc([N+](=O)[O-])c1	i	i	i	i	nt	nt
Nc1cccc(N2C(=O)c3cc(S(=O)O)cc4c(N)c(S(=O)O)cc(c34)C2=O)c1	i	57.7	i	i	79.3	i	AS interf DR=i
CCOC(=O)c1c(NC(=O)c2cc(OC)c(OC)c(OC)c2)sc2c1CCCCC2	i	i	i	i	nt	nt
CCCCOc1ccc(NC(=O)CN2CCN(C(C)=O)CC2)cc1	i	66	i	i	i	i
CCOc1ccc(OCCOCCN2CCOCC2)cc1	i	i	i	i	nt	nt
O=C(O)/C=C/c1ccc([N+](=O)[O-])o1	i	60	i	i	64	i	AS interf DR=i
CSc1ccc(CN2CCN(Cc3ccco3)CC2)cc1	i	85.3	i	i	i	i
SMILES	GPR151 ag	MITF inh	FBW7 act	TEAD-YAP inh	MITF confirm	AlphaScreen intf2	others
Nc1ccc(C(=O)Nc2ccc(O)cc2)cc1	i	i	i	i	nt	nt
CC(C(=O)NC12CC3CC(CC(C3)C1)C2)N(C)CCOc1ccccc1 (stereo not given)	i	51	i	i	i	i
O=C(c1cccnc1)N1CCN(CC2CC=CCC2)CC1 (stereo not given)	i	70.8	i	i	i	i
Cc1c(C(=O)NC2CC2)cccc1[N+](=O)[O-]	i	i	i	i	nt	nt
OCCN1CCN(Cc2cccc(Oc3ccccc3)c2)CC1	i	i	i	i	nt	nt
O=C(CSc1cccc2cccnc12)N1CCc2ccccc21	i	i	i	i	nt	nt
COc1ccc(CNCc2ccccc2)c(OC)c1OC	i	i	i	i	nt	nt
COc1ccc(S(=O)(=O)NC(N)=NCCc2ccc(Cl)cc2)cc1OC	i	i	i	i	nt	nt
